Data as given in PubChem BioAssay AID893 (National Center for Advancing Translational Sciences (NCATS), 2007).
The whole screen tested about 75,000 compounds, of which about 5,700 (7.6%) were called active. A call without a number means that no potency is given here. Another 7% or so got no clear call; they are omitted. The sample as a whole holds a higher share of actives than the screen did. A number with no mark means an inactive call. The call rests on the fitted dose curve; in most records, active means well fitted inhibition curve with a large enough effect; inconclusive means small, poorly fitted or top-dose-only effect; inactive means no such curve, though single readings can be large or run the other way.

Molecular target: 3-hydroxyacyl-CoA dehydrogenase type-2 (Homo sapiens) (UniProt Q99714)
Experiment: qHTS Assay for Inhibitors of HSD17B4, hydroxysteroid (17-beta) dehydrogenase 4;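 further: the protocol describes HADH2 (HSD17B10) and not the HSD17B4 of the title; nearly all actives have a fitted effect of over 70% in size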
Conditions: recombinant HSD17B10, NADH fluorescence kinetic; series mostly up to 57.1 µM
Summary of the method: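 Enzyme plus compound, 15 min room temperature; substrate mix added (NAD+ 1 mM, beta-hydroxybutyryl-CoA 90 uM final); plates read kinetically for NADH fluorescence. HADH2 was His-tagged, E. coli-derived, 20 nM.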
Potency means the concentration at half of the fitted maximal effect.

Question: For `O=C(OCC(COC(=O)c1ccccc1)(COC(=O)c1ccccc1)COC(=O)c1ccccc1)c1ccccc1`, which Potency is on record?
Answer: inactive

Question: With `Cc1cc(NS(=O)(=O)c2ccccc2)no1` as the compound, how does the Potency read?
Answer: inactive

Question: `O=C(c1cc(C(F)(F)F)cc(C(F)(F)F)c1)N1CCC2(CCCN(c3ccccn3)C2)CC1` was tested. Which Potency did it give?
Answer: inactive

Question: `N#Cc1nc(-c2ccc(OCc3ccccc3)cc2)oc1NCCCN1CCOCC1` was tested. Which Potency did it give?
Answer: 25.1 µM (active)

Question: With `CCCCNC(=O)c1c[nH]c2ccc(S(=O)(=O)Nc3ccc(OCC)cc3)cc2c1=O` as the compound, how does the Potency read?
Answer: inactive

Question: How did the Potency turn out when `CC1CC[C@@]23CCC4(C)[C@@]5(C)CCC6C(C)(C)C(O)CC[C@@]6(C)C5C=C[C@@]4(OC2=O)C3C1C` (stereo not given in full) was run?
Answer: inactive

Question: Which Potency does the source give for `c1ccc(CSc2nnc(-c3ccco3)n2Cc2ccccc2)cc1` here?
Answer: inactive

Question: `CCN1CCN(Cc2nc3c(c(=O)n(C)c(=O)n3C)n2CC(=O)c2ccccc2)CC1` was tested. Which Potency did it give?
Answer: 25.1 µM (active)

Question: How did the Potency turn out when `CC(=O)OCC(=O)C1CCC2C3CCC4=CC(=O)CC[C@@]4(C)C3CC[C@]12C` (stereo not given in full) was run?
Answer: inactive

Question: Which Potency does the source give for `COc1cc(-c2nc(-c3ccncc3)no2)cc(OC)c1OC` here?
Answer: inactive

Question: For `CCCS(=O)(=O)N1CCC(C(=O)NCCc2ccc(OC)c(OC)c2)CC1`, which Potency is on record?
Answer: inactive

Question: With `NC(=O)CSC1=Nc2ccccc2C2=NC(CCC(=O)NCc3ccc(F)cc3)C(=O)N12` (stereo not given) as the compound, how does the Potency read?
Answer: 31.6 µM (active)

Question: For `CC(=O)OCC(=O)[C@@]1(O)CC[C@@H]2[C@H]3CCC4=CC(=O)C=C[C@]4(C)[C@]3(F)[C@@H](O)C[C@@]21C`, which Potency is on record?
Answer: inactive

Question: Which Potency does the source give for `CNc1ncnc2ccc(-c3cccc(NS(C)(=O)=O)c3)cc12` here?
Answer: inactive

Question: With `COCCCNC(=O)c1ccc(CNS(=O)(=O)c2ccc(NC(C)=O)cc2)cc1` as the compound, how does the Potency read?
Answer: inactive

Question: For `N#Cc1c2c(c(N3CCN(CCO)CC3)n3c1nc1ccccc13)CCCC2`, which Potency is on record?
Answer: inactive

Question: `O=C(CN1CCOCC1)N1CCCc2c1c(=O)oc1ccc(OCc3ccccc3)cc21` was tested. Which Potency did it give?
Answer: 31.6 µM (active)

Question: `COc1ccc(NC(=O)c2ccc(OC)cc2)cc1` was tested. Which Potency did it give?
Answer: inactive

Question: Which Potency does the source give for `C[C@]12C=CC(=O)C=C1CC[C@@H]1[C@@H]2C(=O)C[C@@]2(C)[C@H]1CC[C@]2(O)C(=O)CO` here?
Answer: 15.8 µM (active)

Question: Which Potency does the source give for `N=c1c2c3c(sc2ncn1CCCN1CCOCC1)CCCCC3` here?
Answer: inactive

Question: Which Potency does the source give for `CCc1ccc(NC(=O)CSc2nc3ccccc3c(=O)n2CCN2CCOCC2)cc1` here?
Answer: inactive

Question: For `CCOC(=O)CSc1nnc(CNc2nc(-c3ccccc3)cs2)n1C`, which Potency is on record?
Answer: inactive

Question: `CCOc1ccccc1C(=O)NCc1ccco1` was tested. Which Potency did it give?
Answer: 25.1 µM (active)

Question: For `CC(C)=CCC/C(C)=C/CC/C(C)=C/CC/C(C)=C/CO`, which Potency is on record?
Answer: inactive

Question: Which Potency does the source give for `Cc1noc(C)c1S(=O)(=O)N(CC(=O)NCc1ccc(Cl)cc1)c1ccc2c(c1)OCO2` here?
Answer: inactive

Question: How did the Potency turn out when `O=C(Nc1nc(-c2ccc3c(c2)OCO3)cs1)c1ccncc1` was run?
Answer: inactive

Question: For `COc1ccc2oc(=O)c(C(=O)O)cc2c1`, which Potency is on record?
Answer: inactive

Question: How did the Potency turn out when `COc1ccc(-n2c(SCC(=O)OC(C)C)nnc2-c2ccccn2)cc1` was run?
Answer: inactive

Question: `CCOC(=O)CSc1nnc(CNC(=O)c2ccco2)n1-c1ccc(F)cc1` was tested. Which Potency did it give?
Answer: inactive

Question: `Cc1c(O)c(Br)c(C)c(O)c1Br` (tested in a mixture with another compound) was tested. Which Potency did it give?
Answer: 0.794 µM (active)

Question: How did the Potency turn out when `Cc1cc(C)c2c(n1)nn1c(N3CCOCC3)cc(C)nc21` was run?
Answer: 12.6 µM (active)

Question: For `COC(=O)Nc1c(C)n(C)n(-c2ccccc2)c1=O`, which Potency is on record?
Answer: inactive

Question: Which Potency does the source give for `c1cncc(CNc2ccnc(-c3ccc4c(c3)OCO4)n2)c1` here?
Answer: 20 µM (active)

Question: With `COc1ccc2[nH]c3cc4c(=O)c5cc(OC)ccc5[nH]c4cc3c(=O)c2c1` as the compound, how does the activity change, negative = inhibition read?
Answer: 3.71% [at 11.4 µM]

Question: With `CN/C(=C\[N+](=O)[O-])NCCSCc1csc(CN(C)C)n1` as the compound, how does the Potency read?
Answer: inactive

Question: For `CC(=O)Nc1cccc(-c2cnc3ccccc3n2)c1`, which Potency is on record?
Answer: inactive

Question: For `Cc1nn2c3cc(N4CCOCC4)ccc3nc2c2ccccc12`, which Potency is on record?
Answer: inactive

Question: Which Potency does the source give for `CN(c1ccc(C(=O)NCCC2=CCCCC2)cc1)S(C)(=O)=O` here?
Answer: inactive

Question: With `CCOc1nc(OCC)nc(-n2cc(-c3ccccc3)nn2)n1` as the compound, how does the Potency read?
Answer: inactive

Question: Which Potency does the source give for `Cc1onc(-c2ccccc2Cl)c1C(=O)NCCn1ccc2ccccc21` here?
Answer: inactive

Question: `Cn1c(=O)n(C)c2cc(CNc3ccc(N4CCOCC4)c(C(=O)O)c3)ccc21` was tested. Which Potency did it give?
Answer: 25.1 µM (active)

Question: Which Potency does the source give for `CCOC(=O)n1c(SCC(=O)N(CC)CC)nc2ccccc21` here?
Answer: inactive

Question: How did the Potency turn out when `Cc1cccc(NC(=O)CSc2nc3c(c(=O)[nH]2)CCC3)c1C` was run?
Answer: inactive

Question: With `CCOC(=O)c1c(NC(=O)CCC(=O)NCc2ccco2)sc2c1CCCC2` as the compound, how does the Potency read?
Answer: inactive

Question: `Cc1cc(Cl)c(S(=O)(=O)NCC2CCCO2)cc1OCC(N)=O` (stereo not given) was tested. Which Potency did it give?
Answer: inactive

Question: With `O=C(CC1NCCNC1=O)Nc1ccc(Oc2ccccc2)cc1` (stereo not given) as the compound, how does the Potency read?
Answer: inactive

Question: Which Potency does the source give for `C=CCOc1ccc(/C=N/n2cncn2)cc1OC` here?
Answer: 15.8 µM (active)

Question: Which Potency does the source give for `CCn1cc(C(=O)NCc2ccc3c(c2)OCO3)c2cc(OC)c(OC)cc2c1=O` here?
Answer: inactive

Question: How did the Potency turn out when `Cc1ccccc1C(=O)O` was run?
Answer: inactive

Question: With `COc1ccc2nc(NC(=O)c3ccc(Br)s3)sc2c1` as the compound, how does the Potency read?
Answer: 31.6 µM (active)

Question: `CC1=C(C(=O)Nc2ccccc2)C(c2cccs2)C(C#N)=C(SCC#N)N1` (stereo not given) was tested. Which Potency did it give?
Answer: 31.6 µM (active)

Question: `CCCCNC(=O)CSc1nnc(-c2ccco2)n1C` was tested. Which Potency did it give?
Answer: inactive

Question: For `CCOC(=O)CC1=CC(=O)Nc2ccccc2N1`, which Potency is on record?
Answer: inactive

Question: For `CCC(=O)N1CCN=C1SCc1ccc(F)cc1`, which Potency is on record?
Answer: inactive

Question: With `CCOc1ccc(OCC)c(NC(=O)CSc2nnc(Cn3cnc4ccccc43)n2C)c1` as the compound, how does the Potency read?
Answer: inactive

Question: How did the Potency turn out when `CC1(C)Cc2cccc(OCC(=O)Nc3nccs3)c2O1` was run?
Answer: inactive

Question: Which Potency does the source give for `CCOc1ccc(OCC)c(NC(=O)C2CCN(S(=O)(=O)c3c(C)noc3C)CC2)c1` here?
Answer: inactive

Question: With `Cn1c(NC(=O)c2ccc3c(c2)OCO3)cc(=O)n(C)c1=O` as the compound, how does the Potency read?
Answer: inactive

Question: `COC(=O)c1ccc(NC(=O)CSc2nnc(-c3ccncc3)n2C)cc1` was tested. Which Potency did it give?
Answer: inactive

Question: How did the Potency turn out when `CC(C)CC1(C(=O)NCc2ccccn2)C=CCN1C(=O)c1ccccc1` (stereo not given) was run?
Answer: inactive

Question: How did the Potency turn out when `CCOC(=O)N1CCC(NC(=O)COc2cc(=O)n(C)c3ccccc23)CC1` was run?
Answer: inactive

Question: Which Potency does the source give for `CC1CCCC(NC(=O)CSc2nccn2C)C1C` (stereo not given) here?
Answer: inactive

Question: `COCCCNC(=O)c1ccc2c(c1)ncn2-c1ccccc1OC` was tested. Which Potency did it give?
Answer: inactive

Question: With `CCS(=O)(=O)N1CCN(C(=O)c2cccs2)CC1` as the compound, how does the Potency read?
Answer: inactive

Question: How did the Potency turn out when `O=C(CCN1C(=O)c2ccncc2C1=O)Nc1ccc2c(c1)OCCO2` was run?
Answer: inactive
